Results: PubChem BioAssay (NCI)
About 83,000 compounds went through this panel and 20% of them were active in at least one assay; those are over-represented in the sample as a whole.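 Compound tested at a single concentration for 48 hours in 96-well plates; a percent growth value below 10 was scored as active.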 A number with no mark means an inactive call. The source made the active and inactive calls.

These molecules were tested on NCI-H23 lung (assay: NCI-60 one-dose screen, 48 h (100 = growth as untreated, 0 = no growth, -100 = all killed)). Settings: 10 µM unless noted.

In the case of `CC[C@H](C)[C@H]1NC(=O)[C@@H](N[C@](C)(O)[C@@H](N)CC(C)C)[C@@H](C)OC(=O)[C@H](Cc2ccc(OC)cc2)N(C)C(=O)[C@@H]2CCCN2C(=O)[C@H](CC(C)C)NC(=O)[C@@H](C)C(=O)[C@H](C(C)C)OC(=O)C[C@@H]1O`, the growth is reported as -29.6% (active).
For `O=C1N=C(c2c(-c3[nH]c(=O)c4ccc(Br)cc4c3O)c(O)c3ccccc3c2O)C(=O)c2cc(Br)ccc21`, the growth was -43% (active).
In the case of `COc1ccccc1CNCCCN1C(=O)c2ccc3c4c(ccc(c24)C1=O)C(=O)N(CCCNCCCCNCCCCN)C3=O`, the growth is reported as 6.63% (active).

Point of comparison: `COc1ccc(C2=CC(c3ccc(Oc4ccnc5cc(Cl)ccc45)c(OC)c3)c3c(nc(OC)[nH]c3=O)N2)cc1` (stereo not drawn), growth 83.4%. Against it:
- CCNC(=O)C1CCCN1C(=O)C(CCCN=C(N)N)NC(=O)C(CC(C)C)NC(=O)C(CC(C)C)NC(=O)C(Cc1ccc(O)cc1)NC(=O)C(CO)NC(=O)C(Cc1c[nH]c2ccccc12)NC(=O)C(Cc1cnc[nH]1)NC(=O)C1CCC(=O)N1 (stereo not drawn) — higher, 87.8%
- COC(=O)c1cc(-c2cccs2)c(C#N)c(N)c1C#N — higher, 96.7%
- CC[C@]1(O)C[C@@H]2CN(Cc3c([nH]c4ccccc34)[C@@](C(=O)OC)(c3cc4c(cc3OC)N(C)[C@H]3[C@@](O)(C(=O)OC)[C@H](OC(C)=O)[C@]5(CC)[C@@H]6C[C@@H]6CN6CC[C@]43[C@@H]65)C2)C1 — lower, 25.7%
- CCOC(=O)[C@H](CSSc1ncnc2cc[nH]c12)NC(=O)[C@@H](C)c1ccc2cc(OC)ccc2c1 — lower, 19.9%
- Cc1nc(Nc2cccnc2)sc1C(=O)/C=C/c1ccc(F)cc1 — lower, 82.3%
- Cc1cc(C)c(S(=O)(=O)N2CCN(c3cc4c(cc3F)c(=O)c(C(=O)O)cn4C3CC3)CC2)c(C)c1 — lower, 57.4%
- COc1ccc(C(=O)/C=C/c2cc(C(=O)c3cc(OC)c(OC)c(OC)c3)ccc2OC)cc1 — lower, 72.9%
- NC(=O)NC(=O)/C=C/C(=O)OCCCl — higher, 111%
- COc1cc2nc(N3CCC[C@@H](NC4=CC(=O)c5ccccc5C4=O)C3)nc(N)c2cc1OC — higher, 87.2%
- O=S(=O)(c1ccccc1)n1ccc(-c2ccc3c(c2)CCO3)n1 — lower, 78.4%
- O=C(CNc1ccc(Cl)cc1)Nc1ccc(-c2nc3ccccc3s2)cc1 — lower, 39.1%
- COc1ccc(/C=C2\CCCC3=C2NC(C)=NC3c2ccc(OC)c(OC)c2)cc1OC (stereo not drawn) — lower, 29.1%
- COc1cc(OC)c(C(=O)/C=C/c2ccc(C(F)(F)F)cc2)c(OC)c1 — lower, 42.3%
- O=C(CCl)NCCNc1nccc(Nc2ccc(S(=O)(=O)Nc3ccccn3)cc2)n1 — lower, 22.6%
- O=C(O)c1ccc(-n2c(=O)c3ccccc3c3ccccc3c2=O)cc1 — higher, 102%
- Cc1nn(-c2ccc(Cl)cc2)c(=O)n1CCOc1ccccc1Cl — higher, 91.6%
- CC(C)(C)OC(=O)N[C@@H](Cc1ccccc1)C(=O)N(Cc1ccccc1)C1(C(=O)NCc2ccccc2)CCN(Cc2ccccc2)CC1 — lower, 49.3%
- COc1ccc(C(=O)c2cc(OC)c(OC)c(OC)c2)cc1/C=C/C(=O)c1ccc(OC)c(OC)c1 — lower, 32.2%
- CCCCNC(=O)NS(=O)(=O)c1ccc(N2N=C(c3ccc(C)cc3C)CC2c2ccc(OC)cc2)cc1 (stereo not drawn) — lower, 65.4%
